DRV1 agonist: qHTS for Agonists of Human Resolvin D1 Receptor DRV1; 48,000 compounds, 2.5% hits; CHO-K1 GPR32 beta-arrestin PathHunter luminescence, 90 min; zero percent set by DMSO-only wells; activation, % at 76.9 µM; Probable G-protein coupled receptor 32 (Homo sapiens), O75388; AID 1346428, 2018;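 active = activation of at least 60% and not above a set upper limit, about 1 call in 100 departs from these limits; inconclusive = activation of 40% to 60%, or above that upper limit; inactive = activation under 40%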
Target sequence (O75388 whole entry, looked up): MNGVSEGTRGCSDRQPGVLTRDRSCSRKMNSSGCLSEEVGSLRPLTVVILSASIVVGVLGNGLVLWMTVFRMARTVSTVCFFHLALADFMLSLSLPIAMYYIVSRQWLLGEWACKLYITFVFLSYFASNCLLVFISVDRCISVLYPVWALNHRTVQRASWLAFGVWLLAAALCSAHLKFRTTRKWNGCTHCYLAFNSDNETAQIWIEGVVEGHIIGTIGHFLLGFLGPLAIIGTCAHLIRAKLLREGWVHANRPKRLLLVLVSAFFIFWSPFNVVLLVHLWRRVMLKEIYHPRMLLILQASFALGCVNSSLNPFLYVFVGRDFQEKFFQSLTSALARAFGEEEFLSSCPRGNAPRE
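Readings come from a cell-based beta-arrestin complementation format: CHO-K1 GPR32 stable cells (2,500/well) treated 90 min with compounds, then beta-Gal substrate added for 1 h before chemiluminescence imaging.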
HTT-AS promoter: Primary qHTS for Identification of Small Molecule Activators of Huntingtin-Antisense Promoter Activity; HEK293 HTT-AS promoter firefly luciferase reporter, 24 h; response scale: percent change from vehicle, -100% = no light; Potency, µM (top dose mostly 57.5 µM), actives largely listed as activators; 48,000 compounds, 0.24% hits; AID 1508624, 2021; also: nearly all actives have a fitted effect of over 55% in size
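Firefly luciferase readout (Dual-Glo, 10 min RT) after 24 h, 37 °C compound exposure (final up to 57.5 uM) of HEK293 reporter cells cultured 24 h beforehand; PTC124 at 50 uM final as control inhibitor; activity scaled vehicle 0%, zero RLU -100%.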
HTT prom inh: Primary qHTS for Identification of Small Molecule Inhibitors of Huntingtin Promoter Activity; 48,000 compounds, 0.93% hits; HEK293 HTT promoter firefly luciferase reporter, 24 h; AID 1508623, 2021; Potency, µM (series often up to 57.5 µM), usual class: inhibitors; also: nearly all actives have a fitted effect of over 50% in size
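HEK293 Fluc reporter, 2,500 cells/well, 24 h pre-culture; cpds up to 57.5 uM final, 24 h 37 degrees C; Dual-Glo, 10 min RT; normalized vehicle = 0%, zero RLU = -100%.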
Of the large screens only hits and unclear results are named; the others gave an inactive call. The list is not random: actives were taken first. Their share in the collection is about 3.7%. Unless noted, calls follow the shape of the dose curve; as a rule, active = well fitted curve in the direction sought with a large enough effect; inconclusive = small, poorly fitted or top-dose-only effect, or another doubt; inactive = no such curve, though single readings can be large; an effect the other way counts as inactive or inconclusive.

COc1ccccc1OCCSc1nc(-c2ccc(C(C)(C)C)cc2)nc2cc(=O)[nH]n12	DRV1 agonist 65.5 (no result: HTT-AS promoter, HTT prom inh)
OCC1O[C@H]([S-])[C@H](O)[C@@H](O)[C@@H]1O.[Au+] (some centres not stated)	none (no result: HTT-AS promoter, HTT prom inh)
CC(C)N(CCCNC(=O)Nc1ccc(C(C)(C)C)cc1)C[C@H]1O[C@@H](n2cc(Br)c3c(N)ncnc32)[C@H](O)[C@H]1O	HTT prom inh inconclusive (no result: DRV1 agonist)
CCOc1ccc(Nc2oc(-c3ccc(COc4ccc(C)cc4)o3)nc2C#N)cc1	DRV1 agonist 67.3
CCOc1ccc(C2CC(=O)n3nc(-c4ccc(C)cc4)nc3S2)cc1OC (configuration not stated)	DRV1 agonist 73.9
Cc1ccc(-n2nc(C(=O)N3CCN(c4cccc(C(F)(F)F)c4)CC3)c(=O)n(C)c2=O)cc1	HTT prom inh 31.6µM
CN(C)c1ccc(CNC(=O)Cn2c(=O)oc3cc(S(=O)(=O)N4CCCCCC4)ccc32)cc1	DRV1 agonist 113, HTT prom inh inconclusive
Cc1cccc(C(=O)NCCc2sc(-c3ccccc3)nc2C)c1	DRV1 agonist 77.7
CCOC(=O)N1CCC(NC(=O)c2ccc3c(c2)N(Cc2ccccc2)C(=O)c2ccccc2S3(=O)=O)CC1	none
CN[C@@H](C)[C@H]1[C@H](O)C[C@@]2(C)[C@@H]3CC[C@H]4C(C)(C)[C@@H](NC)CC[C@@]45C[C@@]35CC[C@]12C	none (no result: DRV1 agonist)
O=C(Nc1ccccc1)c1cccc(S(=O)(=O)Nc2cccc(F)c2)c1	HTT prom inh inconclusive
Cc1ccc(OCC(=O)Nc2cc(-c3nc4ccccc4[nH]3)ccc2C)c(C)c1	none
C=CCc1ccccc1OCCSc1nc(-c2ccc(C(C)(C)C)cc2)nc2cc(=O)[nH]n12	none (no result: HTT-AS promoter, HTT prom inh)
O=C1CC(c2ccc(Cl)cc2)Sc2nc(-c3ccc(F)cc3)nn21 (configuration not stated)	DRV1 agonist 119.2
CNC(=O)c1ccc(C)c(-n2c(C)cc(OCc3ccc(F)cc3F)c(Br)c2=O)c1	none (no result: DRV1 agonist)
CSc1nc(N)c2ncn([C@@H]3O[C@H](COP(=O)(O)OP(=O)(O)O)C(O)[C@H]3O)c2n1 (some centres not stated)	none (no result: HTT-AS promoter, HTT prom inh)
Cc1ccc(CCNC(=O)c2ccc3nc(N4CCC(C)CC4)sc3c2)cc1	HTT prom inh 0.355µM
C#Cc1ccc(-c2ccccc2F)cc1	none
COc1ccc(Nc2nc3ccccc3nc2NS(=O)(=O)c2ccc(C)cc2)c(OC)c1	none
Cc1oc(-c2ccccc2)nc1CNC(=O)Nc1ccccc1	DRV1 agonist inconclusive
CCOc1ccc(-c2cc(CCCC(=O)NCCc3ccc(SC)cc3)no2)cc1	HTT prom inh 0.794µM
CCCn1c(CN2CCN(c3ccc(OC)cc3)CC2)nc2c1c(=O)[nH]c(=O)n2C	none
COc1cccc(NC(=O)c2nnn(Cc3cccc(C(F)(F)F)c3)c2N)c1	HTT prom inh inconclusive
CCOc1ccc(CCNC(=O)CCCn2c(=O)c3cccn3c3cccnc32)cc1	none
CCOc1ccc(OCC)c(NS(=O)(=O)c2c(C(=O)N3CCCCCC3)c(C)n(C)c2C)c1	none
CCCCCNS(=O)(=O)c1ccc(N2CCCCS2(=O)=O)cc1	HTT prom inh inconclusive
COc1ccc(Nc2oc(-c3ccc(COc4cccc(C)c4)o3)nc2C#N)cc1	DRV1 agonist 97.3
CCc1ccc(NC(=O)CSc2nnc3[nH]c(=O)cc(-c4ccccc4)n23)cc1	none
COc1cc(CN(C(=O)COc2ccccc2)c2ccccn2)cc(OC)c1OC	none
CCC(C)n1ncn(-c2ccc(N3CCN(c4ccc(OC[C@H]5CO[C@](Cn6cncn6)(c6ccc(Cl)cc6Cl)O5)cc4)CC3)cc2)c1=O (some centres not stated)	HTT prom inh inconclusive
CC(C)N1[N]C(=C2C=c3cc(O)ccc3=N2)c2c(N)ncnc21	HTT prom inh inconclusive (no result: DRV1 agonist)
O=C1NC(=O)/C(=C/c2ccc3nccnc3c2)S1	none (no result: HTT-AS promoter, HTT prom inh)
O=C1NC(=O)/C(=C/c2ccc(-c3ccc(F)cc3O)o2)S1	DRV1 agonist 62.4 (no result: HTT-AS promoter, HTT prom inh)
CCOCCOC(=O)/C=C/c1ccc(OC)cc1	none
Oc1ccc(Cl)cc1Cc1cc(Cl)ccc1O	DRV1 agonist 69.0, HTT prom inh inconclusive
CCOc1ccccc1N1CC(c2nc3ccccc3n2CCOc2ccc(OC)cc2)CC1=O (configuration not stated)	DRV1 agonist 79.6, HTT prom inh inconclusive
CCOc1ccc(NC(=O)Nc2ccc3snnc3c2)cc1	DRV1 agonist 86.9
CC(C)NCC(O)c1ccc(O)c(O)c1 (configuration not stated)	none
CC(C)c1ccc(NC(=O)c2ccc(F)c(S(=O)(=O)N3CCc4ccccc4C3)c2)cc1	HTT prom inh 11µM
Cn1cc(S(C)=O)c(=O)c2ccc(F)cc21 (configuration not stated)	none
Cc1cccc(OCc2ccc(-c3nc(C#N)c(NCc4cccnc4)o3)o2)c1	HTT prom inh inconclusive
COc1ccc(-c2cc(C(F)(F)F)nc(S(C)(=O)=O)n2)cc1	DRV1 agonist 108.5, HTT prom inh inconclusive
COc1ccc(CNC(=O)CSc2ncc(S(=O)(=O)c3ccc(Br)cc3)c(=O)[nH]2)cc1	none
CN(C)c1ccc(CNC(=O)C(Cc2ccccc2)NS(=O)(=O)c2ccc3c(c2)oc(=O)n3C)cc1 (configuration not stated)	DRV1 agonist 94
O=C(c1cc(O)c(O)c(O)c1)c1ccc(O)c(O)c1O	none
O=C(C1CC1)N1CC[C@@H](Cn2c(-c3ccc(-c4ccc5occc5c4)cc3)nc3cnccc32)C1	none (no result: DRV1 agonist)
O=c1c(-c2ccc(O)cc2)coc2cc(O)ccc12	HTT-AS promoter inconclusive
Cc1nc2sccn2c(=O)c1S(=O)(=O)Nc1ccc(N2CCOCC2)c(Cl)c1	HTT prom inh inconclusive
CCOc1ccc2nc(C)cc(Nc3ccccc3OCC)c2c1	DRV1 agonist 90
CCC(Cc1ccccc1)NC(=O)c1ccc2nc(N3CCC(C)CC3)sc2c1 (configuration not stated)	HTT prom inh 1.26µM
C=C1C(=CC=C2CCCC3(C)[C@@H]([C@H](C)C=CC=CC(O)(CC)CC)CC[C@@H]23)C[C@@H](O)C[C@@H]1O (some centres not stated)	none (no result: DRV1 agonist)
COc1ccc(CCNc2ncnc3c2c(-c2ccccc2)cn3-c2ccc(Cl)cc2)cc1OC	HTT prom inh inconclusive
CCOc1ccc(CC(=O)NCCc2sc(-c3cccc(F)c3)nc2C)cc1	DRV1 agonist 68.9, HTT prom inh inconclusive
CCCNC(=O)C1CCN(Cc2cc3ccccc3n2Cc2ccccc2)CC1	none
CC1=C(C(=O)Nc2cccnc2)C(c2ccccc2)n2nc(SCc3ccccc3F)nc2N1 (configuration not stated)	none
COc1ccc(CC(=O)NCCc2sc(-c3cccc(F)c3)nc2C)cc1	DRV1 agonist 98.0, HTT prom inh inconclusive
Cc1ccc(-n2nc(C(=O)N3CCN(c4ccccc4)CC3)c(=O)n(C)c2=O)cc1	none
COc1cccc(Nc2c(C(N)=O)cnc3c(C)cc(S(=O)(=O)c4cccc(C(=O)N(C)C)c4)cc23)c1	none (no result: DRV1 agonist)
COc1ccc(NC(=O)c2coc(=O)c3ccccc23)cc1OC	HTT-AS promoter inconclusive
C[C@@H](Oc1cc(-n2cnc3ccc(CN4CCN(C)CC4)cc32)sc1C(N)=O)c1ccccc1C(F)(F)F	HTT prom inh inconclusive (no result: DRV1 agonist)
COc1cc2c(cc1OC)CN(C(=O)[C@H](C)N[C@@H](CCc1ccccc1)C(=O)O)[C@H](C(=O)O)C2	HTT prom inh inconclusive

High-throughput results deposited in PubChem by National Center for Advancing Translational Sciences (NCATS).
